This is a sample that favours compounds with a hit; in the whole collection about 4.5% have one here.
DAX1 inh-1: inhibitors of human orphan nuclear receptor DAX1 (NR0B1); 340,000 tested, 0.99% active; inhibition, % at 6.75 µM; HEK293 Gal4-DAX1 luciferase reporter, luminescence; P51843;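 active = inhibition above the mean over all tested compounds plus 3 SD, cut at about 4.2% in these data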;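 also: inhibition shows as a rise in luminescence from relieved DAX1 repression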
Target sequence (P51843 207-470 limits assumed): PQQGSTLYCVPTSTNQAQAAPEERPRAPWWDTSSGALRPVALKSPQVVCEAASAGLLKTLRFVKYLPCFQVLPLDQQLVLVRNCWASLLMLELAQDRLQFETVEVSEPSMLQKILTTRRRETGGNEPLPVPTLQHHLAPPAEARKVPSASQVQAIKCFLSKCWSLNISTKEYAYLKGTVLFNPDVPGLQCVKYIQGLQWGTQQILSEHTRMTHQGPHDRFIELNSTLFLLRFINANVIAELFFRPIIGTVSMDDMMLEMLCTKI
hcDAF-12 act: activators of H. contortus DAF-12 nuclear receptor. activation, % at 6.8 µM. 370,000 tested, 1.4% active. HEK293 hcDAF-12 lit1-tk-luc reporter, luminescence; 0% DMSO, 100% Δ7-dafachronic acid;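 active = activation above the mean of all tested compounds plus 3 SD, cut at about 5.5% in these data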
ssDAF12 agonist: S. stercoralis DAF-12 activation, primary screen. AID 652126. HEK293 ssDAF-12/GRIP1 lit1-tk-luc reporter, luminescence; % of 3 µM dafachronic acid response. activation, % at 6.8 µM. 370,000 tested, 1% active;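 active = activation above the mean over all tested compounds plus 3 SD, cut at about 0.9% in these data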
DAX1 inh-2: inhibitors of DAX1 repression of SF-1 activated StAR promoter. inhibition, % at 6.8 µM. AID 652010. HEK293T StAR-luciferase reporter, SF-1/DAX-1 repression relief. 370,000 tested, 1.1% active;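 active = inhibition above the mean over all tested compounds plus 3 SD, cut at about 3.6% in these data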;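 also: higher inhibition means more luminescence from relief of DAX-1 repression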
FXN GAA850 act: activators of GAA850 frataxin (FXN) promoter; activation, % at 6 µM; 360,000 tested, 0.56% active; HEK293 lucGAA850 FXN promoter luciferase reporter, 24 h; percent of 10 µM SAHA response;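 active = activation above the average of all compounds screened plus 3 SD, cutoff fixed separately per campaign, cut at about 7.5% in these data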
hgDAF-12 ag: agonists of H. glycines DAF-12 nuclear receptor | activation, % at 6.8 µM | AID 687014 | HEK293 GAL4-hgDAF12 UAS-luciferase reporter, agonist luminescence; normalized to butyrate control | 370,000 tested, 1.8% active;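 active = activation above a cutoff set at the mean of all screened compounds plus 3 SD, cut at about 10% in these data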
GAA30 counter: activates GAA30 frataxin promoter, counter-screen for GAA850 activators; 1,900 tested, 66% active; activation, % at 6 µM; shares compounds with FXN GAA850 act; AID 588350; HEK293 lucGAA30 FXN promoter luciferase, 24 h; DMSO = 0%, 5 µM ipriflavone = 100%;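 active = mean activation above the mean of solvent-only control wells plus 3 SD, cut at about 22% in these data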;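 also: counterscreen of GAA850 promoter hits where activity marks nonselective or luminescence artifacts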
FXN GAA850 conf: GAA850 FXN promoter activation confirmation. AID 588351. HEK293 lucGAA850 FXN promoter luciferase reporter, 24 h; 100% = activation by SAHA. activation, % at 6 µM. shares compounds with FXN GAA850 act. 1,900 tested, 86% active;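 active = mean activation above a set limit taken from the primary screen, cut at about 8% in these data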
Each line names hits and unclear results; the compound was inactive in the other large screens (follow-up assays come after a bar, where shown); ! = a repeat was not active.

Cc1ccc(CN2CCCCC(NC(=O)Nc3ccccc3-c3ccccc3)C2=O)cc1 (stereo unspecified)	none (no result: DAX1 inh-1, FXN GAA850 act)
CC(C)Nc1oc(-c2cccc3ccccc23)nc1C#N	FXN GAA850 act 8.6 | GAA30 counter 97 | FXN GAA850 conf 36
CC(=O)c1ccc(NC(=O)CSc2nc(N)c3cc4c(nc3n2)CCCC4)cc1	FXN GAA850 act 7.7 | GAA30 counter 101 | FXN GAA850 conf 27
O=[N+]([O-])c1ccc(Sc2ccncn2)c([N+](=O)[O-])c1	FXN GAA850 act 71 | GAA30 counter inactive | FXN GAA850 conf 97
COc1ccc(Nc2nc(-c3sc(N)nc3C)cs2)cc1	none
CN(c1ccc(C(=O)Nc2ccc3c(c2)OCCO3)cc1)S(C)(=O)=O	FXN GAA850 act 9.2 | GAA30 counter 93 | FXN GAA850 conf 29
Cc1[nH]c2ccccc2c1SCc1ccccc1	FXN GAA850 act 15 | GAA30 counter inactive | FXN GAA850 conf inactive
C=CCn1c(SC(C)C(=O)NCCC2=CCCCC2)nc2ccccc2c1=O (stereo unspecified)	FXN GAA850 act 10 | GAA30 counter inactive | FXN GAA850 conf 9.5
COC(=O)C1=CN(c2ccc(C(C)(C)C)cc2)C(N)=C(C#N)C1c1ccccc1F (stereo unspecified)	none (no result: DAX1 inh-1, FXN GAA850 act)
COC(=O)[C@]12C(=O)C(C)=C(O)[C@@]1(C)C(C)=CC1[C@@]34CC[C@@H](OC(C)=O)C(C)(C)C3C(C[C@]12C)OC4=O (stereo partly specified)	FXN GAA850 act 8.8 | GAA30 counter inactive | FXN GAA850 conf inactive
Cc1cc(C)nc(Sc2ccc([N+](=O)[O-])cc2[N+](=O)[O-])n1	none
c1ccc(CCCCc2ccncc2)cc1	none
CC1(C(=O)OCc2cc(=O)n3cc(Br)ccc3n2)CC1(Cl)Cl (stereo unspecified)	FXN GAA850 act 8.9, hgDAF-12 ag 11 | GAA30 counter 99 | FXN GAA850 conf 40
O=C(N/N=C/C(Br)=C\c1ccccc1)c1ccc2nc[nH]c2c1	FXN GAA850 act 8.5 | GAA30 counter 37.9 | FXN GAA850 conf 18.6
CCOC(=O)CNc1c(-c2ccccc2)nc2ccc(Cl)cn12	none
CN(C)c1ccc(-c2csc(C(O)(c3ccccc3)C(F)(F)F)n2)cc1 (stereo unspecified)	none (no result: DAX1 inh-1)
Cn1c(=O)[nH]c(=O)c2c1nc(CN1CCN(c3cccc(Cl)c3)CC1)n2CCc1ccccc1	none
Oc1c(C=Nc2ccccc2)sc2ccccc12	FXN GAA850 act 10.2 | GAA30 counter 112.4 | FXN GAA850 conf 37.9
Cn1c2ccccc2c(=O)c2ccc(C#CC3(N)CCCCC3)cc21	FXN GAA850 act 10.5 | GAA30 counter 48.9 | FXN GAA850 conf 45.7
O=C1c2ccccc2CN1C(CO)Cc1ccccc1 (stereo unspecified)	none
Cc1ccc(S(=O)(=O)N2CCCCC2)cc1NC(=O)CSc1ncccn1	none
CCOC(=O)c1c(CSc2ccsc2)n(C)c2cc(Br)c(O)c(CN(C)C)c12	FXN GAA850 act 7.8 | GAA30 counter inactive | FXN GAA850 conf inactive
Cc1ccc(Cc2c(-c3cccc(Cl)c3)nc3ccc(C)cn23)cc1	none (no result: DAX1 inh-1, FXN GAA850 act)
Cc1cc(C)n2cc(CSc3nc4ccccc4s3)nc2n1	hcDAF-12 act 5.7, FXN GAA850 act 7.7 | GAA30 counter 98 | FXN GAA850 conf 30
CCOc1cc(CN2CCC(CO)(Cc3cccc(C(F)(F)F)c3)CC2)ccc1OC	none
COc1ccccc1NC(=O)CC1SC(=N)N(c2ccccc2)C1=O (stereo unspecified)	none
O=C(CNC(=O)C1CCCCC1)OC(C(=O)c1ccccc1)c1ccccc1 (stereo unspecified)	none
Cn1cncc1C#Cc1ccc2c(=O)c3ccccc3oc2c1	FXN GAA850 act 7.9 | GAA30 counter 67 | FXN GAA850 conf 40
Cc1ccc2nc(-c3ccc(C#N)cc3)c(Cc3cccc(Cl)c3)n2c1	none (no result: DAX1 inh-1, FXN GAA850 act)
CCOC(=O)CNC(=O)c1ccc(C)cc1	none
NS(=O)(=O)c1ccc(NC(=O)CSC2CCCCC2)cc1	none
O=C1NCCN1Cc1ccccc1	FXN GAA850 act 8.6 | GAA30 counter inactive | FXN GAA850 conf inactive
CCOC(=O)c1c(CSc2ccccc2)n(C)c2cc(Br)c(O)c(CN(C)C)c12	FXN GAA850 act 19 | GAA30 counter inactive | FXN GAA850 conf 12
Cc1ccc2nc(SCC(=O)N3CCN(C(=O)c4ccco4)CC3)[nH]c2c1	none
CCCCCn1c(=NC(=O)c2ccco2)c(C(=O)OCC)cc2c(=O)n3ccccc3nc21	FXN GAA850 act 8.0! | GAA30 counter inactive | FXN GAA850 conf 9.0
COc1ccc(C(C)=O)cc1CC1(C)C(=O)Nc2ccc(-c3ccccc3OC)cc21 (stereo unspecified)	FXN GAA850 act 15 (no result: DAX1 inh-1) | GAA30 counter inactive | FXN GAA850 conf 9.2
O=C(N/N=C/c1ccccc1)NC1CCCCC1	FXN GAA850 act 8.6 | GAA30 counter 61.7 | FXN GAA850 conf 20.0
O=C(CCc1ccccc1)N[C@H]1[C@@H](O)CCC[C@]12C(=O)N(Cc1ccccc1)c1ccccc12	none (no result: DAX1 inh-1, FXN GAA850 act)
Cc1cc(Br)c2c(c1)/C(=C/C(=O)c1cccs1)C(=O)N2	FXN GAA850 act 9.7 | GAA30 counter inactive | FXN GAA850 conf 22.3
